This note sets out measurements from PubChem BioAssay.

Concanavalin-A (Canavalia ensiformis), sequence (P02866 whole entry, looked up): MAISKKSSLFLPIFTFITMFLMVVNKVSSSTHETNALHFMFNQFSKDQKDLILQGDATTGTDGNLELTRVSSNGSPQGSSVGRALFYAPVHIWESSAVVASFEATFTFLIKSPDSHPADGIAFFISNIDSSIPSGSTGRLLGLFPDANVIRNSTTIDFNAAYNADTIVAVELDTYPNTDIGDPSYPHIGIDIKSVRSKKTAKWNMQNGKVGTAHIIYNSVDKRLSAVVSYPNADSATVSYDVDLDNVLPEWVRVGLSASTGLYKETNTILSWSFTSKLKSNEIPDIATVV

One assay has as its target Concanavalin-A (Canavalia ensiformis) (UniProt P02866). Kind of assay: compounds binding concanavalin A lectin – biochemical, small-molecule microarray, Alexa647 label, 635 nm, artefact control for SMM control protein annotation, primary screen (AID 1127).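 Further: z combines 667 nm emission intensity with signal-to-noise across three replicate slides.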 The note with it: ConA-A647 binding fluorescence, higher = more signal.
Compound `COc1ccccc1CN1C(=O)c2ccccc2[C@@]2(Cc3ccccc3N(CC(F)(F)F)C2=O)[C@@H]1c1ccc(CO)cc1` displayed a composite z-score of 0.331.

For `CC(C)(C)OC(=O)CC[C@]1(C(=O)NCc2ccccc2)N=C(c2ccc(OCCCO)cc2)O[C@H]1c1ccccc1CN=[N+]=[N-]`, the composite z-score was found to be 0.769.

Regarding `O=C(NCC(F)(F)F)[C@@H]1c2ccccc2C(=O)N(Cc2ccc(OC(F)(F)F)cc2)[C@H]1c1ccc(CO)cc1`, the composite z-score turned out to be 0.711.

In the case of `COc1ccc([Si](C)(C)[C@H]2[C@H](CCn3cc([C@H](O)c4ccccc4)nn3)O[C@@]3(C(=O)N(Cc4ccc(N5C(=O)c6cccc7cccc5c67)cc4)c4ccccc43)[C@@H]2C)cc1`, the composite z-score came out at 0.115.

As to `CCCCCCc1nc(C2CC2)cc2c1[Si](C(C)C)(C(C)C)O[C@H]2c1ccccc1`, the composite z-score was determined as 0.327.

For the compound `COc1cc2c(cc1OC)CN(C(=O)[C@@H]1[C@H]3C(=O)O[C@H](c4ccccc4)[C@H](c4ccccc4)N3[C@H](c3ccc(OCCO)cc3)[C@@]13C(=O)Nc1ccccc13)CC2`, the composite z-score turned out to be 1.15.

As to `CCOC(=O)C[C@H]1[C@H](OC(=O)c2ccc(C(=O)c3ccccc3)cc2)[C@@H](NC(=O)Cc2ccc(OC)cc2)c2cc(OCCCO)ccc2N1C(=O)c1ccccc1`, the composite z-score stood at 0.278.

`Cc1cc(C)c(C(O)C2C=CC3C(=O)NC(=O)C3N2Nc2ccc(Cl)cc2Cl)c(C)c1` (stereo not drawn) came in with a composite z-score of 1.09.

Tested on in a further assay: not listed separately
The assay is described as follows: compounds binding Alexa647 anti-His antibody – biochemical, small-molecule microarray, 635 nm fluorescence, artefact control for SMM control protein annotation, primary screen (AID 1128).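 Further: score merges feature fluorescence with signal-to-noise for each printed compound spot.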 As to conditions: higher = more signal.
Regarding `COC(=O)c1c2oc(c1C(=O)OC)C(=O)N(Cc1ccccc1)Cc1cn(nn1)C[C@H](Cc1ccccc1)NC(=O)N[C@H](CO)CC2`, the composite z-score came out at 0.402.

With `O=C1O[C@H](c2ccccc2)[C@H](c2ccccc2)N2[C@H]1[C@@H](C(=O)Nc1nc3ccccc3s1)[C@]1(C(=O)Nc3ccc(C#CC4(O)CCCCCC4)cc31)[C@H]2c1ccccc1OCCO`, the composite z-score came to 1.41.

Regarding `O=C1O[C@@H](c2ccccc2)[C@@H](c2ccccc2)N2[C@@H](c3ccccc3OCCO)[C@]3(C(=O)Nc4ccc(C#CCCO)cc43)[C@@H](C(=O)N3CCCCCCC3)[C@H]12`, the composite z-score was determined as 3.38.

Compound `CC(C)N1CC=CC23O[C@@H]4C=CCOC(=O)[C@@H]4[C@H]2C(=O)N(CCCO)[C@@H]3C1=O` (stereo partly drawn) came in with a composite z-score of 1.59.

The compound `COc1ccc([Si](C)(C)[C@@H]2[C@@H](CC(=O)N(CCO)Cc3ccccc3)O[C@]3(C(=O)N(Cc4cccc(N5CCOC5=O)c4)c4ccccc43)[C@H]2C)cc1` returned a composite z-score of 1.78.

In turn, `COC(=O)[C@@]1(Cc2ccc(F)cc2)[C@H]2c3cc(C(=O)N4CCCC4)n(CCN4CNCC4=O)c3C[C@H]2CN1C(=O)c1ccccc1` yielded a composite z-score of 2.44.

Compound `C=C[C@@H](COC(C)=O)N(C(=O)OC(C)(C)C)S(=O)(=O)c1ccc(Br)cc1` showed a composite z-score of 1.5.

Regarding `CN(C)C(=O)[C@]1(CCS(=O)(=O)c2ccccc2)N=C(c2ccc(OCCCO)cc2)O[C@@H]1c1ccccc1N=[N+]=[N-]`, the composite z-score is 1.21.

In the case of `O=C1NC(=O)C2C1C=CC(C(O)c1ccco1)N2Nc1ccccn1` (stereo not drawn), the composite z-score was -0.324.

`C=CC[C@]1(C(=O)NCCN2CCOCC2)N=C(c2ccc(OCCCO)cc2)O[C@H]1c1ccccc1CN=[N+]=[N-]` had a composite z-score of 0.625.

For the compound `CCOC(=O)C[C@H]1[C@H](OC(=O)c2ccccc2-c2ccccc2)[C@@H](NC(=O)c2ccc(-c3ccccc3)cc2)c2cc(OCCCO)ccc2N1C(=O)c1ccc2ccccc2n1`, the composite z-score turned out to be 0.792.

The compound `CCCC[C@@H](O)C1=C(COc2ccccc2)C[C@H]2C(=O)N(C)C(=O)[C@H]2[C@H]1CO` displayed a composite z-score of 0.0713.

`COCCOC(=O)N1C(=O)[C@@]2(c3cc(C#Cc4ccc(OC)cc4)ccc31)[C@H](C(=O)Nc1nc3ccccc3s1)[C@H]1C(=O)O[C@H](c3ccccc3)[C@H](c3ccccc3)N1[C@@H]2c1ccc(O)cc1`: the composite z-score is -0.0507.

In the case of `COC1OC[C@]2(C)[C@H]3C4=C(CN2C(=O)OC(C)(C)C)[C@H](C)C(CO)C(CO)C4CC[C@@H]13` (stereo partly drawn), the composite z-score worked out at 2.1.

As for `COCCCNC(=O)[C@]1(CCS(=O)(=O)c2ccccc2)N=C(c2ccc(OCCCO)cc2)O[C@@H]1c1ccccc1N=[N+]=[N-]`, the composite z-score is 2.09.

Compound `CCCNC(=O)[C@@]1(c2ccc([N+](=O)[O-])cc2)CC(=O)N(C2CCCCC2)[C@@H]1c1ccc(CO)cc1` had a composite z-score of 1.86.

`[N-]=[N+]=NCc1ccccc1C[C@@]1(C(=O)N2CCOCC2)N=C(c2ccc(OCCCO)cc2)O[C@@H]1c1ccccc1` showed a composite z-score of 3.12.

Compound `NC(N)=NCCCn1cc(CNC(=O)[C@@H](N)Cc2ccccc2)nn1` displayed a composite z-score of 0.499.

In turn, `COC(=O)[C@@]1(Cc2ccc(OC)cc2)[C@H]2c3cc(C(=O)N(C)C)n(CCO)c3C[C@H]2CN1C(=O)c1ccccc1` showed a composite z-score of 0.214.

Compound `COCCCNC(=O)[C@@]1(Cc2ccccc2CN=[N+]=[N-])N=C(c2ccc(OCCCO)cc2)O[C@H]1c1ccccc1` showed a composite z-score of 1.75.

The compound `C=C[C@@H](OC)[C@H](OC(=O)Nc1ccc(SC)cc1)c1ccc(O)c(F)c1` had a composite z-score of 3.07.

In turn, `CCCCCCCCCCC(O)C1C=CC2C(=O)N(C)C(=O)C2N1Nc1ccc([N+](=O)[O-])cc1[N+](=O)[O-]` (stereo not drawn) gave a composite z-score of 1.38.

Regarding `O=C(NCc1ccccc1)[C@@H]1c2ccccc2C(=O)N(Cc2ccccc2C(F)(F)F)[C@H]1c1ccc(CO)cc1`, the composite z-score was -0.782.

In turn, `COCCOC(=O)N1C(=O)[C@@]2(c3cc(C#CCCO)ccc31)[C@H](C(=O)Nc1nc3ccccc3s1)[C@H]1C(=O)O[C@H](c3ccccc3)[C@H](c3ccccc3)N1[C@@H]2c1ccccc1OCCO` displayed a composite z-score of 1.87.

In turn, `COCCOC(=O)N1C(=O)[C@@]2(c3cc(C#CCC(C(=O)OC)C(=O)OC)ccc31)[C@H](C(=O)N1CCc3cc(OC)c(OC)cc3C1)[C@H]1C(=O)O[C@H](c3ccccc3)[C@H](c3ccccc3)N1[C@@H]2c1ccc(OCCO)cc1` displayed a composite z-score of 2.19.

In turn, `COc1ccc(CCNC(=O)[C@@]2(Sc3ccc(C)cc3)CC(=O)N(C3Cc4ccccc4C3)[C@@H]2c2ccc(CO)cc2)cc1` had a composite z-score of 1.27.

Consider `CC1=C([C@H](O)CCc2ccccc2)[C@H](CO)[C@@H]2C(=O)N(C)C(=O)[C@@H]2C1`, for which the composite z-score is 0.32.

Turning to `COc1ccccc1CN1C(=O)c2ccccc2[C@@]2(Cc3ccccc3N(CC(F)(F)F)C2=O)[C@@H]1c1ccc(CO)cc1`, the composite z-score is -0.0478.

For `CC(C)(C)OC(=O)CC[C@]1(C(=O)NCc2ccccc2)N=C(c2ccc(OCCCO)cc2)O[C@H]1c1ccccc1CN=[N+]=[N-]`, the composite z-score is 2.

As for `O=C(NCC(F)(F)F)[C@@H]1c2ccccc2C(=O)N(Cc2ccc(OC(F)(F)F)cc2)[C@H]1c1ccc(CO)cc1`, the composite z-score was found to be 0.191.

Compound `COc1ccc([Si](C)(C)[C@H]2[C@H](CCn3cc([C@H](O)c4ccccc4)nn3)O[C@@]3(C(=O)N(Cc4ccc(N5C(=O)c6cccc7cccc5c67)cc4)c4ccccc43)[C@@H]2C)cc1` gave a composite z-score of 0.107.

`CCCCCCc1nc(C2CC2)cc2c1[Si](C(C)C)(C(C)C)O[C@H]2c1ccccc1`: the composite z-score was -0.523.

As for `COc1cc2c(cc1OC)CN(C(=O)[C@@H]1[C@H]3C(=O)O[C@H](c4ccccc4)[C@H](c4ccccc4)N3[C@H](c3ccc(OCCO)cc3)[C@@]13C(=O)Nc1ccccc13)CC2`, the composite z-score stood at 1.04.

For `CCOC(=O)C[C@H]1[C@H](OC(=O)c2ccc(C(=O)c3ccccc3)cc2)[C@@H](NC(=O)Cc2ccc(OC)cc2)c2cc(OCCCO)ccc2N1C(=O)c1ccccc1`, the composite z-score turned out to be 0.305.

In the case of `Cc1cc(C)c(C(O)C2C=CC3C(=O)NC(=O)C3N2Nc2ccc(Cl)cc2Cl)c(C)c1` (stereo not drawn), the composite z-score was 1.37.
